# In publication PMC11006913:
# How the values were obtained:
# Experiment in all cases: PBM; 200 nM protein, PBS
# Conditions in all cases: dsDNA, one strand shown
# HOXC9 [1] = biological target: HOXC9 (Homo sapiens, UniProt P31274 178-260, K195R)
# NKX2-6 = biological target: T1, NKX2-6 (Homo sapiens, UniProt A6NCS4 118-204, R150C)
# T1 sequence: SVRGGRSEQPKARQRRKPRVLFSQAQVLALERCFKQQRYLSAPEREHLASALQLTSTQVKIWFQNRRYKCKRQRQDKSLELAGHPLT
# HOXC9 [2] = biological target: HOXC9 (Homo sapiens, UniProt P31274 178-260)
# Sequence of HOXC9 (Homo sapiens, UniProt P31274 178-260) (P31274 178-260): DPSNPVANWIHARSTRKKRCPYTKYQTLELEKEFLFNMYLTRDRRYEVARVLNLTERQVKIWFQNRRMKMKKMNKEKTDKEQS
# HOXC9 [3] = biological target: HOXC9 (Homo sapiens, UniProt P31274 178-260, R193K)
# Sequence of HOXC9 (Homo sapiens, UniProt P31274 178-260, R193K) (P31274 178-260 R193K): as the sequence (P31274 178-260) above, with R16K counted along it
# HOXC9 [4] = biological target: HOXC9 (Homo sapiens, UniProt P31274 178-260, R222W)
# Sequence of HOXC9 (Homo sapiens, UniProt P31274 178-260, R222W) (P31274 178-260 R222W): as the sequence (P31274 178-260) above, with R45W counted along it
# ALX1 [5] = biological target: ALX1 (Homo sapiens, UniProt Q15699 118-204, L144V)
# Sequence of ALX1 (Homo sapiens, UniProt Q15699 118-204, L144V) (Q15699 118-204 L144V): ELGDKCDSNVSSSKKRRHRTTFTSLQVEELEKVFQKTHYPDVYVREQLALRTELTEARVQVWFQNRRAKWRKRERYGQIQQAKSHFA
# ALX1 [6] = biological target: ALX1 (Homo sapiens, UniProt Q15699 118-204, L144R)
# Sequence of ALX1 (Homo sapiens, UniProt Q15699 118-204, L144R) (Q15699 118-204 L144R): as the sequence (Q15699 118-204 L144V) above, with V27R counted along it
# ALX1 [7] = biological target: ALX1 (Homo sapiens, UniProt Q15699 118-204)
# Sequence of ALX1 (Homo sapiens, UniProt Q15699 118-204) (Q15699 118-204): as the sequence (Q15699 118-204 L144V) above, with V27L counted along it
# MSX2 [8] = biological target: MSX2 (Homo sapiens, UniProt P35548 130-214, R199I)
# Sequence of MSX2 (Homo sapiens, UniProt P35548 130-214, R199I) (P35548 130-214 R199I): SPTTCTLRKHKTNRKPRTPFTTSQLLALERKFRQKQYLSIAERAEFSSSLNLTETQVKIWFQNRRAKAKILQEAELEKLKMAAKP
# MSX2 [9] = biological target: MSX2 (Homo sapiens, UniProt P35548 130-214)
# Sequence of MSX2 (Homo sapiens, UniProt P35548 130-214) (P35548 130-214): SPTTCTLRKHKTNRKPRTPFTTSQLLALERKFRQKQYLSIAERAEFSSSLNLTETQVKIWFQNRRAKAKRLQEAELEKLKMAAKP
# MSX2 [10] = biological target: MSX2 (Homo sapiens, UniProt P35548 130-214, F161Y)
# Sequence of MSX2 (Homo sapiens, UniProt P35548 130-214, F161Y) (P35548 130-214 F161Y): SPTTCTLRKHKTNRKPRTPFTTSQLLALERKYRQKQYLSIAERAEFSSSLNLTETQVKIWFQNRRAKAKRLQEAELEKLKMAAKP
# PITX2 = PITX2 (Homo sapiens, UniProt Q99697 72-157)
# Sequence of HOXC9 (Homo sapiens, UniProt P31274 178-260, K195R) (P31274 178-260 K195R): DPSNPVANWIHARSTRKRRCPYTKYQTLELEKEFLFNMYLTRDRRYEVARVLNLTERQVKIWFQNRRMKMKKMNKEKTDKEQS
sequence,measurement,setting,value
ACGTTGGG,binding signal,HOXC9 [1],"9.64 upbm affinity estimate (log intensity, higher = more binding, comparable within an allelic series)"
same,binding signal,NKX2-6,"9.44 upbm affinity estimate (log intensity, higher = more binding, comparable within an allelic series)"
same,binding signal,HOXC9 [2],"9.65 upbm affinity estimate (log intensity, higher = more binding, comparable within an allelic series)"
same,binding signal,HOXC9 [3],"9.64 upbm affinity estimate (log intensity, higher = more binding, comparable within an allelic series)"
same,binding signal,HOXC9 [4],"9.77 upbm affinity estimate (log intensity, higher = more binding, comparable within an allelic series)"
CCGGGTAC,binding signal,HOXC9 [1],"9.59 upbm affinity estimate (log intensity, higher = more binding, comparable within an allelic series)"
same,binding signal,NKX2-6,"9.58 upbm affinity estimate (log intensity, higher = more binding, comparable within an allelic series)"
same,binding signal,HOXC9 [2],"9.74 upbm affinity estimate (log intensity, higher = more binding, comparable within an allelic series)"
same,binding signal,ALX1 [5],"6.43 upbm affinity estimate (log intensity, higher = more binding, comparable within an allelic series)"
same,binding signal,HOXC9 [3],"9.61 upbm affinity estimate (log intensity, higher = more binding, comparable within an allelic series)"
same,binding signal,ALX1 [6],"6.2 upbm affinity estimate (log intensity, higher = more binding, comparable within an allelic series)"
same,binding signal,HOXC9 [4],"9.63 upbm affinity estimate (log intensity, higher = more binding, comparable within an allelic series)"
same,binding signal,ALX1 [7],"6.38 upbm affinity estimate (log intensity, higher = more binding, comparable within an allelic series)"
CTCCACGC,binding signal,HOXC9 [1],"9.69 upbm affinity estimate (log intensity, higher = more binding, comparable within an allelic series)"
same,binding signal,HOXC9 [2],"9.61 upbm affinity estimate (log intensity, higher = more binding, comparable within an allelic series)"
same,binding signal,MSX2 [8],"9.56 upbm affinity estimate (log intensity, higher = more binding, comparable within an allelic series)"
same,binding signal,HOXC9 [3],"9.6 upbm affinity estimate (log intensity, higher = more binding, comparable within an allelic series)"
same,binding signal,MSX2 [9],"9.47 upbm affinity estimate (log intensity, higher = more binding, comparable within an allelic series)"
same,binding signal,HOXC9 [4],"9.78 upbm affinity estimate (log intensity, higher = more binding, comparable within an allelic series)"
same,binding signal,MSX2 [10],"9.61 upbm affinity estimate (log intensity, higher = more binding, comparable within an allelic series)"
CGCGGGAG,binding signal,HOXC9 [1],"9.47 upbm affinity estimate (log intensity, higher = more binding, comparable within an allelic series)"
same,binding signal,HOXC9 [2],"9.59 upbm affinity estimate (log intensity, higher = more binding, comparable within an allelic series)"
same,binding signal,MSX2 [8],"9.38 upbm affinity estimate (log intensity, higher = more binding, comparable within an allelic series)"
same,binding signal,HOXC9 [3],"9.43 upbm affinity estimate (log intensity, higher = more binding, comparable within an allelic series)"
same,binding signal,MSX2 [9],"9.23 upbm affinity estimate (log intensity, higher = more binding, comparable within an allelic series)"
same,binding signal,HOXC9 [4],"9.64 upbm affinity estimate (log intensity, higher = more binding, comparable within an allelic series)"
same,binding signal,MSX2 [10],"9.25 upbm affinity estimate (log intensity, higher = more binding, comparable within an allelic series)"
AGTATTAT,binding signal,HOXC9 [1],"11.6 upbm affinity estimate (log intensity, higher = more binding, comparable within an allelic series)"
same,binding signal,HOXC9 [2],"11.6 upbm affinity estimate (log intensity, higher = more binding, comparable within an allelic series)"
same,binding signal,HOXC9 [3],"11.6 upbm affinity estimate (log intensity, higher = more binding, comparable within an allelic series)"
ATCTTTAA,binding signal,HOXC9 [1],"11.4 upbm affinity estimate (log intensity, higher = more binding, comparable within an allelic series)"
same,binding signal,HOXC9 [2],"11.3 upbm affinity estimate (log intensity, higher = more binding, comparable within an allelic series)"
same,binding signal,HOXC9 [3],"11.4 upbm affinity estimate (log intensity, higher = more binding, comparable within an allelic series)"
CCTACTCG,binding signal,HOXC9 [1],"9.67 upbm affinity estimate (log intensity, higher = more binding, comparable within an allelic series)"
same,binding signal,HOXC9 [2],"9.65 upbm affinity estimate (log intensity, higher = more binding, comparable within an allelic series)"
same,binding signal,PITX2,"8.18 upbm affinity estimate (log intensity, higher = more binding, comparable within an allelic series)"
same,binding signal,HOXC9 [3],"9.59 upbm affinity estimate (log intensity, higher = more binding, comparable within an allelic series)"
same,binding signal,HOXC9 [4],"9.71 upbm affinity estimate (log intensity, higher = more binding, comparable within an allelic series)"
